# Source: PubChem BioAssay AID540259 (Broad Institute, 2011)
# Potency and affinity values are given separately. Values without a mark were called inactive.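 How the source made its calls: active means cell killing, meaning signal decrease, with fitted half-maximal dose at or below ten times the top valid tested dose; inconclusive means poor fit, or flat curve with 30 to 70% signal loss; inactive means the rest.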
# Assay: HeLa cell cytotoxicity, dose response, cytotoxicity control for MITF activator project, CellTiter-Glo luminescence, cherry-pick samples (AID 540259);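 further: 0% = DMSO neutral control and -100% = mitoxantrone positive control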
# Conditions: HeLa viability, CellTiter-Glo ATP luminescence, 24 h; series mostly up to 35 µM; activity change, negative = cytotoxicity: at the top concentration
row,SMILES,"activity change, negative = cytotoxicity [%]"
1,COCc1nn2c(N)c(-c3ccccc3)cnc2c1-c1ccccc1,6.09
2,COc1ccc(/C(N)=N/OC(=O)c2cccs2)cc1OC,-1.87
3,O=C(NOCc1ccccc1)OCc1ccccc1,10.8
4,CC(=O)Nc1nnc(COc2ccc(Cl)cc2)s1,5.53
5,Oc1oc(-c2ccccc2)nc1C=NCc1ccccc1,4.32
6,COc1ccc(/C=C2\SC(=O)N(CCNC(=O)C3CC4C=CC3C4)C2=O)cc1 (configuration not stated),-3.98
7,CN1C(=O)C2C=CC1C1C(=O)N(c3ccccc3)C(=O)C21 (configuration not stated),15.4
8,O=C(Nc1ccc(NC(=O)c2ccccc2F)cc1)c1cccs1,-13.1
9,CC(C)(C)c1ccc(-c2noc(-c3ccno3)n2)cc1,-6.69
10,Oc1nc(Nc2ccccc2)sc1/C=C1\C=Nc2ccccc21,4.73
11,Cc1nc2cc3nc(C)sc3cc2s1,16.3
12,c1ccc(COc2ccc(-c3csnn3)cc2)cc1,2.43
13,O=c1[nH]c(Cc2cccs2)nc2scc(-c3ccc(Cl)cc3)c12,8.29
14,Cc1cccc(Nc2nc3c(s2)CCCC3)c1,-9.87
15,COc1cc(/C=C/c2noc(-c3ccccc3O)n2)ccc1OC(C)=O,-3.83
16,Cc1ccc(-n2nnc3ccccc3c2=O)cc1C,-4.59
17,CC(NC(=O)c1cc(COc2ccccc2)on1)c1nccs1 (configuration not stated),-2.76
18,CCCCN(C(=O)Cc1cccs1)c1nnc(-c2cccnc2)s1,0.977
19,Nc1nc2ccccc2cc1-c1cccs1,1.96
20,CCCc1cc(C(=O)Nc2ccc(C(=O)OC)cc2)cs1,-6.83
21,C=CCSc1nncn1/N=C/c1ccc(OC)cc1,11.5
22,C=CCn1cnc2c(nnn2-c2ccc(C)c(C)c2)c1=O,-8.47
